Bioassay records: PubChem, National Center for Advancing Translational Sciences (NCATS)
The list is not random: actives were taken first. Their share in the collection is about 3.9%.
VDR inh – vitamin D3 receptor (human) inhibition. P11473. VDR-SRC2-3 peptide fluorescence polarization, 2 h. Potency, µM, for the others: max response, negative = inhibition, hits mostly inhibitors. actives 0.93% (n = 400,000). AID 504847; also: % is scaled to controls: 0 for no effect and ±100 for the full control effect
Target sequence (P11473 whole entry, looked up): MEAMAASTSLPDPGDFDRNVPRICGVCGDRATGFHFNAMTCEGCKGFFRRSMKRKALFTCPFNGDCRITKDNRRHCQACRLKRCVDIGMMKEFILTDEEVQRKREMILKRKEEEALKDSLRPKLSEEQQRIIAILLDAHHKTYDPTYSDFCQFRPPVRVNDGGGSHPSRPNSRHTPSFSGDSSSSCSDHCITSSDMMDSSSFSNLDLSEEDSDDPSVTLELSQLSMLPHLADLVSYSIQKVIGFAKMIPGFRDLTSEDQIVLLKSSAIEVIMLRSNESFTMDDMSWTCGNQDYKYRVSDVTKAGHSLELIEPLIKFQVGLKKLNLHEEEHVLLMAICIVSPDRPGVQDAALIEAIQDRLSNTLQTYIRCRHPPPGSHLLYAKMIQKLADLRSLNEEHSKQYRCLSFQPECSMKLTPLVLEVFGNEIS
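Fluorescence polarization assay measuring small-molecule disruption of VDR binding to the coregulator peptide SRC2-3. Compounds were pin-transferred (23 nl) into the reagent mix and incubated 2 h at room temperature before reading.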
Tb PFK block – T. brucei PFK enzyme inhibition; Potency, µM (titrated, usually from 57.5 µM), without a hit: at the top dose activity, negative = inhibition, actives largely listed as inhibitors; T. brucei PFK, ADP-Glo luminescence; O15648; AID 485367; actives 0.17% (n = 330,000);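 also: 0% = uninhibited 1x PFK enzyme wells and -100% = no-enzyme wells; nearly all actives have a fitted effect of over 60% in size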
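1.25 nM PFK with 0.5 mM F6P and 0.1 mM ATP in 0.1 M TEA pH 8.0, 5 mM MgCl2, incubated 45 min at room temperature; ADP measured by ADP-Glo luminescence; compounds titrated up to 57 uM.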
BRCA1 expr up – increases BRCA1 expression. Potency, µM (titrated, usually from 46.1 µM), without a hit: at the top dose activation, actives largely listed as activators. actives 1.1% (n = 380,000). MCF7-BRCA1-FFLuc reporter, luminescence, 48 h; response scale: scaled: vehicle 0%, 10 µM genistein 100%; also: nearly all actives have a fitted effect of over 80% in size
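MCF7 cells carrying a BRCA1-firefly luciferase reporter (2000 cells/well, phenol-red free MEM) were attached for 2 h at 37 °C, then given compounds for 48 h. Luminescence was read 15 min after luciferase reagent; activity normalized to genistein (10 microM) and DMSO.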
PLK1 PBD inh – inhibitors of human PLK1 polo-box domain binding | P53350 | Plk1 PBD binding of FITC phosphopeptide, fluorescence polarization | Potency, µM, inactives show max response, negative = inhibition, hits mostly inhibitors | actives 2.8% (n = 360,000); also: series mostly up to about 57 µM; % is scaled to controls: 0 for no effect and ±100 for the full control effect; nearly all actives have a fitted effect of over 65% in size
An asterisk follows results filed as active; ? = inconclusive; · = no result shown; ! = not confirmed by another sample. Calls follow the shape of the dose curve; as a rule, active = well fitted curve in the direction sought with a large enough effect; inconclusive = small, poorly fitted or top-dose-only effect, or another doubt; inactive = no such curve, though single readings can be large; an effect the other way counts as inactive or inconclusive. Potency is read from the fitted curve at half-maximal effect.

SMILES	VDR inh	Tb PFK block	BRCA1 expr up	PLK1 PBD inh
CC(=O)c1ccc(OC(C)c2nc3ccccc3s2)cc1 (centres undefined)	4%	0%	6.3µM*	-2%
Nc1ccc2nc(-c3ccccn3)[nH]c2c1	-4%	?	11µM*	-1%
Cc1ccccc1Cn1c(C)c(CNCc2ccccc2)c(C(=O)O)c1C	4%	·	·	·
CCC(C)CCCCCCCCCCC(=O)O (centres undefined)	?	·	-9%	21µM*
CCOc1cc(/C=N\NC(=O)OC(C)(C)C)ccc1OC(=O)c1ccco1	-17%	-5%	0%	21µM*
COc1ccc(C(=O)/C=C/Nc2cc(C)on2)cc1	3%	-1%	3.2µM*	-7%
COCCN1C(=O)N(c2cccc(OC)c2)C(=O)C1CC(=O)Nc1ccc(OC)cc1 (centres undefined)	-14%	2%	-4%	-3%
CCOC(=O)N1CCN(C(=O)c2ccc3c(c2)NC(=O)/C(=C\c2ccc(OC)c(OC)c2)S3)CC1	?	3%	-42%	7%
CN(C)c1ccc(/C=C/c2ccc3cc(F)ccc3n2)cc1	·	·	59%	·
O=C(C[C@H]1CC[C@H](NC(=O)Nc2ccccc2F)[C@@H](CO)O1)NCc1ccc(-c2ccccc2)cc1	·	·	·	-1%
CN1CCc2[nH]c3ccc(Cl)cc3c2C1	3%	·	22%	·
CC1CCN(CC(=O)Nc2sc3c(c2C#N)CCC3)CC1	1%	0%	26%	-5%
O=C(COc1ccc(F)cc1)Nc1nc(-c2ccccn2)cs1	-12%	1%	-65%	?
COc1ccc(NC(=O)Cn2nnc(C(=O)NCc3cccs3)c2N)c(OC)c1	-24%	-4%	-2%	24µM*
COc1ccc(S(=O)(=O)N2CCC(C(=O)N[C@@H](C)C(=O)NCc3cccnc3)CC2)cc1	·	·	20%	3%
CCc1ccc(OCC(=O)NNC(=O)Cc2cccs2)cc1	-12%	0%	-2%	2%
CCCCOc1ccc(C(N)=O)cc1	·	·	0%	·
CC/C=C\C/C=C\C/C=C\CCCCCCCCCCCC(=O)O	50µM*	·	·	·
CC(=O)Nc1ccc2nc(-c3cccn3C)[nH]c2c1	4%	4%	91%	-13%
Cn1c(=O)n(C)c2cc(/C=N/NC(=O)c3ccc(Cl)cc3)ccc21	?	-4%	-1%	30µM*
Cc1ccc(S(=O)(=O)NCCc2cn3ccsc3n2)cc1	7%	·	·	·
CCOC(=O)C1CCN(C(=O)Cn2ncc3c([nH]c4ccc(C)cc43)c2=O)CC1	16%	·	·	·
O=C(CC(Cl)(Cl)Cl)N1CCN(/[N+]([O-])=N/Oc2ccc([N+](=O)[O-])cc2[N+](=O)[O-])CC1	·	·	0%	·
O=C(/C(=C/c1ccccc1)n1cncn1)c1ccc(Cl)cc1Cl	20µM*	-1%	-22%	19µM*
Cc1ccccc1-c1cc(C(=O)Nc2sc(C)c(C)c2C(N)=O)c2ccccc2n1	-1%	-13%	-84%	27µM*
SMILES	VDR inh	Tb PFK block	BRCA1 expr up	PLK1 PBD inh
Oc1ccc(/C=C/c2nc(-c3ccccc3O)n(-c3ccccc3)n2)c(O)c1	-1%	·	·	·
O=C1NC(=S)S/C1=C\c1ccc(SCc2ccccc2)o1	?	13%	-37%	27µM*
COc1cc(OC)cc(C(=O)NC(=S)Nc2cccnc2)c1	-1%	0%	0%	-14%
CC(=O)n1cc(N(C(=O)CCl)c2ccc(Cl)cc2)c2ccccc21	50µM*	-3%	-96%	-12%
COCCOC(=O)/C(C#N)=C/c1cn(Cc2ccccc2)nc1-c1cccnc1	?	5%	-15%	27µM*
COc1cccc2cc(-c3nc4ccccc4o3)c(=O)oc12	11%	4%	0%	?
CCC(=O)Nc1cccc(NC(=S)NC(=O)c2cc3ccccc3o2)c1	-30%	5%	?	27µM*
Cc1ccc(N2/C(=N/c3nc(C)cc(C)n3)NC(=O)CC2C(=O)O)cc1 (centres undefined)	-4%	-2%	-47%	-1%
COc1ccc(NC(=O)CNS(=O)(=O)c2cccc3nonc23)c(OC)c1	3%	19%	-12%	30µM*
Cc1ccc(N2CC(O)=C(c3ccccc3)C2=N)cc1	-26%	0%	13%	-1%
Cc1ccc2cc(C3CC(c4ccco4)=NN3C(=O)CCC(=O)O)c(Cl)nc2c1 (centres undefined)	32µM*	-6%	-11%	?
CCOC(=O)c1nc(NCc2ccccc2)sc1C	71µM*	?	46%	6.7µM*
O=S(=O)(Nc1ccc(F)cc1)c1ccc(NS(=O)(=O)c2cccs2)cc1	2%	3%	0%	3%
O=C(O)c1cc(-c2ccco2)nc2ccc(Br)cc12	20µM*!	0%	0%	4.2µM*!
COc1ccc(S(=O)(=O)Nc2ccc(Oc3ncccn3)c(Cl)c2)cc1	-23%	2%	-4%	5.3µM*
COc1cc(=O)[nH]c(SCC(=O)Nc2nc3c(s2)CCCC3)n1	?	3%	-14%	12µM*
Cc1cn([C@H]2C[C@H](O)[C@@H](CNCc3cccn3-c3nccs3)O2)c(=O)[nH]c1=O	·	·	13%	-4%
Nc1nc(=S)c2ncn(C3OC(CO)C(O)C3O)c2[nH]1 (centres undefined)	71µM*	?	-27%	11µM*
CC(C)OC(=O)/C=C1\C[C@@H](c2ccccc2C(F)(F)F)O[C@@H](c2ccccc2C(F)(F)F)O1	·	·	·	-7%
Nc1c(C(=O)O)sc2nc(-c3ccc(F)cc3)cc(-c3ccccc3)c12	-29%	2%	-19%	30µM*
O=C(C1=NOC2(C1)C(=O)Nc1ccccc12)N1CCOCC1 (centres undefined)	·	·	0%	-4%
CCOC(=O)c1c(NC(=O)CSc2nnc(-c3ccco3)o2)sc(C(C)=O)c1C	17%	·	-8%	14%
CC1=CC(C)(C)N2C(=O)C(=O)c3cc(OC(=O)c4ccco4)cc1c32	?	-2%	-2%	27µM*
COc1ccc(Nc2cnn(-c3nc4ccccc4s3)c(=O)c2Cl)cc1	?	5%	-45%	12µM*
CC1=C(C(=O)Nc2ccc(C)cc2Cl)C2(CCCCC2)OC1=O	-17%	·	·	·
SMILES	VDR inh	Tb PFK block	BRCA1 expr up	PLK1 PBD inh
CCc1ccc(NC(=O)c2ccc(F)c(S(=O)(=O)NCCc3ccc(OC)c(OC)c3)c2)cc1	7%	·	·	·
Cc1ccc(NC(=O)Cn2c(=O)ccc3cc(S(=O)(=O)N4CCC(C)CC4)ccc32)cc1Cl	4%	·	14%	·
COc1cccc2cc(CC(=O)c3ccc(C)c(C)c3)c(=O)oc12	7%	-1%	11µM*	-11%
CC(C)Oc1ccc(C(=O)NC2CCCCC2)cc1	11%	0%	4.5µM*	0%
CN(C)c1ccc(CNC(=O)Cn2ccc3cc(S(=O)(=O)N4CCCCCC4)ccc32)cc1	-5%	·	·	·
COc1cccc(C2C(C(=O)Nc3cccnc3)=C(C)Nc3nc(SCc4ccccc4)nn32)c1 (centres undefined)	0%	·	10%	·
Cc1ccc(C)c(NC(=O)CCn2cnnn2)c1	-15%	-2%	6%	30µM*
S=c1nc(-c2ccccc2Cl)[nH][nH]1	-16%	0%	2%	?
Cc1ccc(N2CCN(CC(O)COc3cccc(C)c3)CC2)cc1 (centres undefined)	-7%	2%	-7%	4%
CCOC(=O)c1sc(N)c(C#N)c1CSc1nnc(C2CC2)n1N	-2%	-6%	-1%	-8%
